# TcdB GH inh: blocks C. difficile toxin B glycohydrolase activity; inhibition, % at 9.99 µM; P18177; AID 652162; actives 0.24% (n = 350,000); TcdB glycohydrolase enzymatic assay, plate reader; in the data active = inhibition above about 10%
# Vc quorum ag: induces V. cholerae light production without autoinducers; V. cholerae BH1578 lux reporter, luminescence, 6 h; activation, % at 18.7 µM; actives 0.16% (n = 350,000); in the data active = activation mostly above about 9.7%, no sharp cut-off
# VHR inh abs: blocks human VHR1 dual specificity phosphatase | P51452 | recombinant VHR phosphatase, pNPP absorbance | inhibition, % at 13.3 µM | actives 0.52% (n = 290,000) | AID 1654; in the data active = inhibition above about 50%
# Y pestis TopoI: Y. pestis Topo-I inhibition via cleavage products. Y. pestis Topo-I cleavage product accumulation, plate reader. activity, % at 10 µM. actives 0.064% (n = 360,000); in the data active = activity above about 50%, passing the limit was not always enough
# BioA inh: inhibitors of Mycobacterium tuberculosis BioA enzyme; purified M. tuberculosis BioA enzyme, plate reader; inhibition, % at 9.99 µM; actives 0.096% (n = 360,000); AID 602481; in the data active = inhibition above about 40%
# PfHsp40 rescue: rescue of PfHsp40-mediated yeast toxicity; AID 504582; actives 0.68% (n = 340,000); S. cerevisiae expressing PfHsp40, growth rescue, ATP luminescence; growth rescue, % at 12.5 µM; in the data active = growth rescue above about 28%, passing the limit was not always enough;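 note: yeast W303a lacking pdr1 and pdr3 grown in galactose medium; growth measured after three days at 30 °C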
# Active calls of the source: *; i = inactive; / = no result given. Compounds with a hit are over-represented: about 1.2% of the library has one in this group of screens.
SMILES,TcdB GH inh,Vc quorum ag,VHR inh abs,Y pestis TopoI,BioA inh,PfHsp40 rescue
Cc1nn2c(-c3ccncc3)nnc2c2ccccc12,/,i,13,-6,-1,57*
COc1ccc(NC(=O)CSc2nccn2C)cc1S(N)(=O)=O,11*,i,10,-6,/,0
CCC(=O)N1CCc2cc(S(=O)(=O)CCC(=O)NCc3ccc4c(c3)OCO4)ccc21,/,i,-15,-8,1,0
Cc1cc(N2CCN(C)CC2)nc2ccc(NC(=S)NCCN3CCc4ccccc4C3)cc12,3,i,27,-4,1,49*
COc1cccc(NC(=O)CN(C)C(=O)c2cc(S(=O)(=O)NCc3ccccc3)ccc2C)c1,0,i,29,9,-1,-1
O=C(NCc1cccnc1)c1ccc(N2CCOCC2)c([N+](=O)[O-])c1,-5,5,2,-5,/,-1
Brc1ccc(CSc2nnc(Cc3c[nH]c4ccccc34)o2)cc1,/,i,18,10,0,37*
CCCCCC(=O)Nc1ccc(C(=O)COC(=O)c2ccccn2)cc1,1,-1,/,3,-2,1
CCCNC(=O)[C@H](C)NC(=O)c1ccc(Br)cc1,2,0,14,3,0,0
Cc1nc2ccc(NC(=O)c3cccs3)cc2s1,1,-5,19,0,1,37*
O=C(O)C/C(=C\c1ccc(Cl)cc1)c1nc2ccccc2o1,0,-1,18,3,-1,135*
O=[N+]([O-])c1ccccc1-c1cc(-c2ccccc2O)n[nH]1,/,-1,-7,-10,2,49*
Cc1ccc(C(=O)COC(=O)c2cc(=O)[nH]c3ccccc23)cc1,11*,0,14,-10,/,-1
Cc1cc(C(=O)CSc2nnnn2-c2ccccc2)c(C)n1-c1ccc2c(c1)OCO2,11*,0,-1,18,/,1
O=C(N/N=C/c1ccccc1O)c1cccc2ccccc12,0,0,20,4,1,32*
C[C@@H]1CN([C@@H](C)CO)C(=O)c2cc(NC(=O)CCC(F)(F)F)ccc2O[C@@H](C)CCCCO[C@@H]1CN(C)S(=O)(=O)c1ccc(Cl)cc1,0,/,/,/,-1,/
C[C@H]1CCCCO[C@@H](CN(C)C(=O)Nc2ccccc2)[C@@H](C)CN([C@@H](C)CO)C(=O)c2cc(NC(=O)Nc3ccccc3)ccc2O1,0,/,/,/,-1,/
O=C(NCCCN1CCCC1=O)c1cc(S(=O)(=O)N2CCN(c3ccccc3)CC2)ccc1Cl,-1,0,/,8,4,-1
O=C(CCSc1ccc(Br)cc1)c1ccc(O)cc1,-1,i,13,-3,/,537*
COc1cccc(CC(=O)N2CCC(CCC(=O)Nc3cccc(OC)c3)CC2)c1,-2,-3,2,6,1,0
CC(C)c1ccc2c(c1)C1(NN=C(c3ccccc3)S1)C(=O)N2 (stereo not drawn),/,-1,13,-4,-1,41*
CCOc1cc(/C=C\[N+](=O)[O-])ccc1OCC(=O)N1CCOCC1,0,-1,-1,17,/,35*
COc1cc(/C=N/N2CCCCC2)cc([N+](=O)[O-])c1O,-101,i,60*,5,0,0
O=C(CCS(=O)(=O)c1ccc(Br)cc1)N1CCN(c2ccc(F)cc2)CC1,2,0,50*,30,1,1
COc1ccc(OC)c(N(CC(=O)NCCSc2ccccc2)S(C)(=O)=O)c1,/,i,50*,-3,0,1
SMILES,TcdB GH inh,Vc quorum ag,VHR inh abs,Y pestis TopoI,BioA inh,PfHsp40 rescue
O=C(COC(=O)c1ccc(F)cc1F)c1ccc[nH]1,10*,i,/,6,0,-1
COc1cc(-c2ccc3c(=O)c4ccccc4n(C)c3c2)cc(OC)c1OC,1,-1,25,13,8,28*
Cc1ccc(OCCCCn2cnc3ccccc32)c(C)c1,/,0,55*,21,-1,4
Cc1ccccc1S(=O)(=O)Cc1ccc(C(=O)NCCCN2CCC(C)CC2)o1,2,i,57*,1,/,2
O=C(Nc1cccc(C(F)(F)F)c1)c1cccnc1NCCc1ccccc1,/,0,-10,-35,/,389*
NS(=O)(=O)c1ccc(CNC(=O)NC2(c3ccccc3)CC2)cc1,0,0,50*,-3,-1,0
Cc1nc2c([N+](=O)[O-])c(C)c(C)cc2[nH]1,1,0,13,5,/,/
CC(C)OC(=O)C(=O)NNc1ccccc1,15*,i,-22,0,1,1
COc1cc(OC)c(OC)cc1/C=N/n1c(-c2n[nH]c3c2CCC3)n[nH]c1=S,3,-1,8,6,-1,28*
CC(=O)c1c(C)[nH]c(C(=O)Nc2ccccn2)c1C,0,-14,-4,1,5,2
COc1ccccc1OCC(=O)OCC(=O)NCCN1C(=O)CSC1=O,/,-2,4,6,0,-1
O=C(Cc1cccc2ccccc12)NC(NC(=S)Nc1ccccc1Cl)C(Cl)(Cl)Cl (stereo not drawn),/,0,-3,-9,-1,-1
O=C(OCC(=O)N1CCCc2ccccc21)c1ccc(C(F)(F)F)cc1,11*,0,/,5,-1,-2
CC(C)(C)Cc1nnc(NC(=O)CN2C(=O)c3ccccc3C2=O)s1,0,1,28,6,/,0
CCc1cccc(C)c1NC(=O)Cc1ccsc1,-1,0,10,3,-1,-1
Cc1nn(Cc2ccccc2)c(Cl)c1/C=N/NC(=O)c1cccnc1,1,-1,5,7,104*,-1
Cc1ccn2c(Cc3ccccc3)c(-c3ccc(F)cc3)nc2c1,10*,0,/,43,-1,/
O=C(Nc1ccccc1)NC(Cc1ccc(O)cc1)C(=O)O (stereo not drawn),1,i,15,2,/,0
COC(=O)Nc1ccc(S(=O)(=O)N2CCCC(C(=O)NCC3CCCO3)C2)cc1 (stereo not drawn),1,6,/,-3,0,-1
COc1ccccc1NC(=O)CCSCCC(=O)Nc1ccccc1OC,/,0,2,11,/,45*
Cc1cccc(OCC(=O)Nc2ccc3nc(C)sc3c2)c1,1,0,-6,-1,/,-1
CCc1ccc(-c2csc3[n+]2CCN3C(C)=O)cc1,1,0,13,9,3,93*
CCOCC(=O)N1CCN(Cc2ccc3c(c2)OCO3)CC1,1,i,12,-1,-2,-1
Cc1cc(C)cc(N2C(=O)NC(=O)/C(=C\c3cccn3-c3ccc(Cl)cc3)C2=O)c1,/,-3,-8,-1,-2,-1
Cc1ccc(Cl)cc1NC(=O)CNC(=O)N1CC(=O)Nc2ccccc21,1,-3,57*,-3,-1,0

# Bioassay records as filed in PubChem BioAssay.
